Assay results published in PubChem BioAssay (NCATS).
Results filed as inconclusive are left out. Calls of active or inactive are those of the source. Calls follow the shape of the dose curve; as a rule, active = well fitted inhibition curve with a large enough effect; inconclusive = small, poorly fitted or top-dose-only effect; inactive = flat fitted curve, though single readings scatter.

Tests used:
[1] = tested on: CRL-7250; assay: Cytotoxic Profiling of Annotated Libraries Using Quantitative High-Throughput Screening (AID 1296008); details: Five cell lines viability, CellTiter-Glo ATP luminescence, 48-72 h; max response: active compounds read low; as to max response: % is scaled to controls: 0 for no effect and ±100 for the full control effect
Procedure, shortened: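 Cytotoxicity was measured as CellTiter-Glo ATP luminescence, read after 10 min at room temperature. Compound treatment of the cells lasted 48 or 72 hr at 37 degrees Celsius in a qHTS format.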

[2] = tested on: DIV30; assay: qHTS profiling for inhibitors of Plasmodium falciparum proliferation (AID 504749); details: P. falciparum in erythrocytes, SYBR Green DNA, 72 h
Procedure, shortened: (§1)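 Infected RBCs, 0.3% parasitemia/2.5% Hct final; cpd 72 h, 37 C, 5% CO2; lysis buffer with saponin/triton/SYBR Green I, o/n RT dark; FI 485/535; norm. to artemisinin (0.29 uM) and DMSO.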

[3] = tested on: Dd2; assay: as above; details: P. falciparum in erythrocytes, SYBR Green DNA, 72 h
Procedure, shortened: as §1

[4] = tested on: ECU; assay: as above; details: P. falciparum in erythrocytes, SYBR Green DNA, 72 h
Procedure, shortened: as §1

[5] = tested on: GB4; assay: as above; details: P. falciparum in erythrocytes, SYBR Green DNA, 72 h
Procedure, shortened: as §1

[6] = tested on: HB3; assay: as above; details: P. falciparum in erythrocytes, SYBR Green DNA, 72 h
Procedure, shortened: as §1

[7] = tested on: ICS; assay: as above; details: P. falciparum in erythrocytes, SYBR Green DNA, 72 h
Procedure, shortened: as §1

[8] = tested on: JCK; assay: as above; details: P. falciparum in erythrocytes, SYBR Green DNA, 72 h
Procedure, shortened: as §1

[9] = tested on: N140; assay: as above; details: P. falciparum in erythrocytes, SYBR Green DNA, 72 h
Procedure, shortened: as §1

[10] = tested on: P93_24; assay: as above; details: P. falciparum in erythrocytes, SYBR Green DNA, 72 h
Procedure, shortened: as §1

[11] = tested on: P94_40; assay: as above; details: P. falciparum in erythrocytes, SYBR Green DNA, 72 h
Procedure, shortened: as §1

[12] = tested on: PAD; assay: as above; details: P. falciparum in erythrocytes, SYBR Green DNA, 72 h
Procedure, shortened: as §1

[13] = tested on: PC15; assay: as above; details: P. falciparum in erythrocytes, SYBR Green DNA, 72 h
Procedure, shortened: as §1

[14] = tested on: PC26; assay: as above; details: P. falciparum in erythrocytes, SYBR Green DNA, 72 h
Procedure, shortened: as §1

[15] = tested on: PC49; assay: as above; details: P. falciparum in erythrocytes, SYBR Green DNA, 72 h
Procedure, shortened: as §1

[16] = tested on: SC27B; assay: as above; details: P. falciparum in erythrocytes, SYBR Green DNA, 72 h
Procedure, shortened: as §1

[17] = tested on: TAB109; assay: as above; details: P. falciparum in erythrocytes, SYBR Green DNA, 72 h
Procedure, shortened: as §1

[18] = tested on: TAB113; assay: as above; details: P. falciparum in erythrocytes, SYBR Green DNA, 72 h
Procedure, shortened: as §1

[19] = tested on: TAB165; assay: as above; details: P. falciparum in erythrocytes, SYBR Green DNA, 72 h
Procedure, shortened: as §1

[20] = tested on: W2; assay: as above; details: P. falciparum in erythrocytes, SYBR Green DNA, 72 h
Procedure, shortened: as §1
Also: nearly all actives have a fitted effect of over 60% in size.
Potency is read from the fitted curve at half-maximal effect.

COC(=O)CCc1cc2ccoc2c(OC)c1O[C@@H]1O[C@H](CO)[C@@H](O)[C@H](O)[C@H]1O
inactive: max response [1] -7.38%

COc1ccc(C(=O)n2c(C)c(Cc3cccc(O[C@@H](C)C(=O)O)c3)c3cc(OC(F)(F)F)ccc32)cc1
inactive: max response [1] -19.1%

COC(=O)C(C)C1CCC2(C)C(=O)C=CC(C)(O)C2C1O (stereo not given)
inactive: outcome [1]

CC(=O)O[C@@H]1[C@@H](O)[C@H](C)O[C@@H](O[C@H]2[C@@H]3C=CO[C@@H](O[C@@H]4O[C@H](CO)[C@@H](O)[C@H](O)[C@H]4O)[C@@H]3[C@@]3(CO)O[C@@H]23)[C@@H]1OC(=O)/C=C/c1ccccc1
inactive: max response [1] -1.26%

C[C@@H]1CC[C@]2(C(=O)O)CC[C@]3(C)C(=CCC4[C@@]5(C)C[C@@H](O)[C@H](O)[C@@](C)(CO)C5CC[C@]43C)C2[C@]1(C)O (stereo not given in full)
inactive: max response [1] -3.26%

CC(=O)O[C@H]1C(=O)[C@@]2(C)[C@H]([C@H](OC(=O)c3ccccc3)[C@]3(O)C[C@H](OC(=O)[C@H](O)[C@@H](NC(=O)c4ccccc4)c4ccccc4)C(C)=C1C3(C)C)[C@]1(OC(C)=O)CO[C@@H]1C[C@@H]2O
active: Potency [2] 601 nM | Potency [3] 126 nM | Potency [4] 891 nM | Potency [5] 338 nM | Potency [6] 1000 nM | Potency [7] 398 nM | Potency [8] 11200 nM | Potency [9] 631 nM | Potency [10] 631 nM | Potency [11] 355 nM | Potency [12] 708 nM | Potency [13] 1410 nM | Potency [14] 536 nM | Potency [15] 2000 nM | Potency [16] 1260 nM | Potency [17] 355 nM | Potency [18] 1260 nM | Potency [19] 282 nM | Potency [20] 169 nM

CCNC(=O)Nc1ccc(-c2nc3c(c(N4CCOC[C@@H]4C)n2)CCN(c2ncccn2)C3)cc1
active: Potency [1] 259 nM

O=C1NC2CCc3nc4ccccc4c(=O)n3C2=Nc2ccccc21 (stereo not given)
inactive: max response [1] 2.4%

OC[C@@]1(O)CO[C@@H](OC[C@H]2O[C@@H](Oc3c[nH]c4ccccc34)[C@H](O)[C@@H](O)[C@@H]2O)[C@@H]1O
inactive: max response [1] -23.1%

CC[C@]1(O)CC2CN(CCc3c([nH]c4ccccc34)[C@@](C(=O)OC)(c3cc4c(cc3OC)N(C)[C@H]3[C@@](O)(C(=O)OC)[C@H](OC(C)=O)[C@]5(CC)C=CCN6CC[C@]43[C@@H]65)C2)C1 (stereo not given in full)
active: Potency [2] 1900 nM | Potency [3] 178 nM | Potency [4] 2240 nM | Potency [5] 1900 nM | Potency [6] 398 nM | Potency [7] 708 nM | Potency [9] 2820 nM | Potency [10] 1260 nM | Potency [11] 1000 nM | Potency [12] 4470 nM | Potency [13] 5010 nM | Potency [14] 1690 nM | Potency [16] 3550 nM | Potency [17] 1000 nM | Potency [18] 3980 nM | Potency [19] 2000 nM | Potency [20] 478 nM | Potency [1] 259 nM
